Screens (PubChem)
This is a sample that favours compounds with a hit; in the whole collection about 1.6% have one here.
KCNQ2 block = rat KCNQ2 potassium channel inhibitors, primary screen, cell-based, CHO-K1, FluxOR thallium flux, B-score; Potassium voltage-gated channel subfamily KQT member 2 (Rattus norvegicus), O88943; 20 min; hits give low values; B-score at 10 µM; hit rate 1.1% among 310,000; AID 2156, 2009;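 active means fluorescence ratio B-score at most minus 3 library SDs, with starting brightness B-score within 2 library SDs, cut at about -5.5 in these data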
Target sequence (O88943 whole entry, looked up): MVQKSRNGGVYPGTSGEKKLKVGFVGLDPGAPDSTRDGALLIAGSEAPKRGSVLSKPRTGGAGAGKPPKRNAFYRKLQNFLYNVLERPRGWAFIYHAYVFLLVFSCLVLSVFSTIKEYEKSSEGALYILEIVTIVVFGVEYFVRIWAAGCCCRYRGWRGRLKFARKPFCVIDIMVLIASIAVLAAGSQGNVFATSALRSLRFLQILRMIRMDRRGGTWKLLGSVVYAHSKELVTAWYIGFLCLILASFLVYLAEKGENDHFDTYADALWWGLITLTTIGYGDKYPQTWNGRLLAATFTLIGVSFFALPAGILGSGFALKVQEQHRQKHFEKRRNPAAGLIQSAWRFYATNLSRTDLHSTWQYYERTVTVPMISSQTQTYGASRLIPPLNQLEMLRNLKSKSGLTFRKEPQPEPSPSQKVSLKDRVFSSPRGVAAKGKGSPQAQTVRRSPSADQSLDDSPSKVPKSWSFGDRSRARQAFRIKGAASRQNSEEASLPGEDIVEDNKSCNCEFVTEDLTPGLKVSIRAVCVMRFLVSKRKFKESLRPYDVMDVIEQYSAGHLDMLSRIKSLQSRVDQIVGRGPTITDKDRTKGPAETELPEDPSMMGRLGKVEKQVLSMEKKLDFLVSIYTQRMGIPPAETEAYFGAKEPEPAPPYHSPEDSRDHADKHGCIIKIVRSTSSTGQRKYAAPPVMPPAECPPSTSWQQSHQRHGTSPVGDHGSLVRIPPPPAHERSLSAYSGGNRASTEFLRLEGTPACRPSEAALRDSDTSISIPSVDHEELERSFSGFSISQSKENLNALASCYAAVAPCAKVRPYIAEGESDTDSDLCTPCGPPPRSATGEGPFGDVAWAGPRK
KCNQ2 enhance = potentiators of rat KCNQ2 potassium channel; hit rate 0.54% among 310,000; Potassium voltage-gated channel subfamily KQT member 2 (Rattus norvegicus), O88943; AID 2239, 2010; CHO-K1 KCNQ2, FluxOR thallium flux fluorescence; hits give high values; B-score at 10 µM;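 active means fluorescence ratio B-score at least 3 SD of library B-scores, with initial fluorescence B-score within 3 of them, cut at about 5.3 in these data; same plate scores as AID 2156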;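 further: B-score of peak minus minimum over baseline fluorescence ratio after K+ and Tl+ stimulus; positive B-score means potentiation of KCNQ2 with more thallium influx and brighter signal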
KCNQ2 inh conf = rat KCNQ2 potassium channel inhibitors, confirmation, cell-based, thallium flux; AID 493025, 2011; activity change, negative = inhibition, % at 10 µM; shares compounds with KCNQ2 block; KCNQ2-expressing cells, inhibition; hits give low values; hit rate 57% among 1,000;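 further: 0% = vehicle wells and values are ratio percent relative to vehicle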
KCNQ1 spec = human KCNQ1 channel inhibition, counter-screen for KCNQ2 inhibitor project, cell-based, FluxOR thallium flux. AID 493026, 2011. shares compounds with KCNQ2 block. activity change, negative = inhibition, % at 10 µM. hit rate 15% among 1,000. KCNQ1-expressing cells, FluxOR thallium flux fluorescence; hits give low values;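 active means activity change at least 3 SD of negative controls below their mean in both duplicate wells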;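 further: CHO cells stably transfected with KCNQ1 and depolarized by potassium stimulus; peak minus minimum fluorescence over baseline after thallium addition; 0% = vehicle negative control and -100% = blank without thallium stimulus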
CHO Tl ctr = thallium flux change in parental CHO cells, counter-screen for KCNQ2 inhibitor project; shares compounds with KCNQ2 block; hits give low values; activity change, % at 10 µM; hit rate 14% among 1,000;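 further: 0% = vehicle negative controls with stimulus buffer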
KCNQ2 inh confirm = rat KCNQ2 channel inhibitors, confirmation, cell-based, automated patch clamp, single concentration. shares compounds with KCNQ2 block. KCNQ2-expressing cells, automated patch clamp current. calls only at 10 µM. hit rate 49% among 550. AID 588531, 2011
* marks the source's active call; other numbers are inactive results; i = inactive; · = no result shown; + = active, no number. Unless noted, how the calls were made is not given here.

SMILES	KCNQ2 block	KCNQ2 enhance	KCNQ2 inh conf	KCNQ1 spec	CHO Tl ctr	others
C=CCNC(=O)c1c2c(nc3ccccc13)-c1ccccc1CC2	-7.6*	-7.6	i	i	i
CC(=O)Nc1ccc(S(=O)(=O)NCCCN2CCOCC2)cc1	i	·	·	·	·
Cc1cnc(NC(=O)CCNC(=O)c2ccc([N+](=O)[O-])cc2)s1	i	1.1	·	·	·
CCn1c(C(=O)N2CCc3ccccc3C2)cc2oc3ccccc3c21	-6.8*	-6.8	-44%*	-52%*	-44%*
CC(C)=CC(=O)OCC(=O)NC1CCCc2ccccc21 (stereo not given)	-6.7*	-6.7	i	i	i
O=C(O)CC(Cc1ccccc1)C(=O)NCC12CC3CC(CC(C3)C1)C2 (stereo not given)	i	·	·	·	·
Cc1ccc(S(=O)(=O)N2CCN(C(=O)CN3C(=O)c4ccc([N+](=O)[O-])cc4C3=O)CC2)c(C)c1	i	·	·	·	·
C/C(=C\C(=O)c1ccc(Br)cc1)NCc1ccc2c(c1)OCO2	-6.9*	-6.9	-17%*	i	i	KCNQ2 inh confirm=i
O=C(OCC(=O)N(Cc1ccccc1)Cc1ccccc1)c1ccccc1NCCO	-7.5*	-7.5	-34%*	i	i	KCNQ2 inh confirm=+
COc1ccc(N2CC(C(=O)Nc3c4c(nn3-c3ccccc3)CS(=O)(=O)C4)CC2=O)cc1 (stereo not given)	i	·	·	·	·
C=CCn1c(COc2ccccc2)nnc1SCC(=O)N/N=C/c1ccc(C)cc1	i	·	·	·	·
COC(=O)c1ccc(C)c(NC(=S)NCc2ccc(Cl)cc2)c1	i	0.41	·	·	·
COc1cc2c(C(=O)N3CCN(c4ccccc4C)CC3)c(C)oc2cc1Br	-11*	-11	-22%*	i	i	KCNQ2 inh confirm=i
CCC(C)(C)n1nnnc1C(c1cc2cc(OC)ccc2[nH]c1=O)N1CCc2ccccc21 (stereo not given)	i	3	·	·	·
O=C(COc1ccccc1F)N1CCCc2ccccc21	i	0.68	·	·	·
CC(C)(C)NC(=O)COc1ccc(S(=O)(=O)N2CCCC2)cc1	i	·	·	·	·
COc1ccc(NC(=O)Cn2ncn3nc(-c4ccc(OC)cc4)cc3c2=O)cc1	i	0.41	·	·	·
Cc1ccc(N(C)S(=O)(=O)c2cc(-c3cnc(C4CC4)o3)ccc2C)cc1	-7.2*	-7.2	-15%*	i	i	KCNQ2 inh confirm=i
CCOC(=O)c1cc2c(=O)c3ccccc3oc2nc1C	i	0.29	·	·	·
O=[N+]([O-])c1ccc(C2CCCC/C2=N\OCc2cccc(F)c2)c([N+](=O)[O-])c1 (stereo not given)	-8.3*	-8.3	i	i	i
C1CCCCCC(NCCN2CCNCC2)CCCCC1	i	·	·	·	·
CN(CCC1CCOCC1)C(=O)C1CCC(=O)N(CCc2ccccc2)C1 (stereo not given)	i	·	·	·	·
Cc1cc(=O)n2[nH]c(C)c(-c3ccccc3)c2n1	i	·	·	·	·
COc1ccc(-n2ncc3c(=O)n(CC(=O)N(C(C)C)C(C)C)cnc32)cc1	i	·	·	·	·
COc1ccc(CNC(=O)C[C@H]2C(=O)N(CCc3ccccc3)C[C@@H]2Cc2ccccc2)cc1	i	·	·	·	·
SMILES	KCNQ2 block	KCNQ2 enhance	KCNQ2 inh conf	KCNQ1 spec	CHO Tl ctr	others
Cc1cc(OCC(=O)NCC(c2cccs2)N2CCOCC2)ccc1C(C)C (stereo not given)	i	·	·	·	·
O=C(CNC(=S)N(CCCN1CCOCC1)Cc1cccs1)N1CCCCCC1	i	·	·	·	·
c1ccc(C2CCC(N3CCNCC3)CC2)cc1 (stereo not given)	i	0.38	·	·	·
CCC(C)Sc1cccc(-c2nc3cc(C)ccn3c2NCc2ccccc2)c1 (stereo not given)	-6.7*	-6.7	i	i	i
CCn1c(=O)c(C(=O)NCc2ccccc2OC)c(O)c2ccccc21	i	·	·	·	·
COCCNC(C(=O)Nc1cc(Cl)cc(Cl)c1)c1ccccc1 (stereo not given)	-8.1*	-8.1	-30%*	i	i	KCNQ2 inh confirm=+
Cc1ccccc1CSc1nnc(-c2cccs2)n1Cc1ccco1	-9.9*	-9.9	i	i	i
Cc1ccc(-c2cc(C(=O)NCc3cnn(C)c3C)c3cc(Br)ccc3n2)cc1	-9.2*	-9.2	-34%*	i	i	KCNQ2 inh confirm=+
CC(C)CNC(=O)C(=O)NCC1OCCCN1S(=O)(=O)c1ccc2c(c1)OCCO2 (stereo not given)	i	0.2	·	·	·
COc1ccc(CCNc2c([N+](=O)[O-])c(=O)oc3ccccc23)cc1OC	i	·	·	·	·
C/C(CC(=O)NCc1ccco1)=N\NC(=O)c1ccc([N+](=O)[O-])cc1Cl	i	·	·	·	·
O=C(CCSCc1ccccc1F)N1CCN(c2ccccn2)CC1	i	·	·	·	·
COC(C[C@@H](O)[C@@H](C)[C@H](O)COCc1ccccc1)OC	i	·	·	·	·
CC1(C)C2CCC1(C)C(OC(=O)CNc1ccccc1)C2 (stereo not given)	i	·	·	·	·
Cc1ccccc1OCc1nnc(SCC(=O)O)n1-c1ccccc1	i	0.78	·	·	·
Cc1nc(C/C(=N\N)c2ccc(O)cc2O)cs1	i	·	·	·	·
CC(=O)NNc1nc(-c2ccccc2)c2cc(Br)ccc2n1	i	·	·	·	·
O=C1CC(N2CCN(C3CC(=O)N(CCc4ccccc4)C3=O)CC2)C(=O)N1CCc1ccccc1 (stereo not given)	i	0.42	·	·	·
Cc1ccc(N(CC2CO2)S(=O)(=O)c2ccc(C)cc2)cc1 (stereo not given)	i	·	·	·	·
CCOc1ccc(CCNC(=O)COC(=O)c2nn(C)c(=O)c3ccccc23)cc1OCC	i	·	·	·	·
COc1ccc(C(=O)CC(Nc2ccc([N+](=O)[O-])cc2)c2ccc(OC)cc2)cc1 (stereo not given)	-11*	-11	-26%*	i	i	KCNQ2 inh confirm=i
CC(C)=CCc1c(O)cc2oc3c(CC=C(C)C)c(O)c(O)c(CC=C(C)C)c3c(=O)c2c1O	-12*	-12	-48%*	-42%*	-28%*	KCNQ2 inh confirm=i
O=C(/C=C/c1ccc(Cl)cc1)N(Cc1ccccc1)c1ccccn1	-8.3*	-8.3	-31%*	i	i	KCNQ2 inh confirm=+
Cc1ccc(-c2nn(C)c(=O)c3ccccc23)cc1CN1CCCCC1	i	0.92	·	·	·
COc1ccccc1/C=C/C(=O)OCC(=O)Nc1ccccc1Sc1ccccc1	-6.8*	-6.8	-30%*	i	i	KCNQ2 inh confirm=i
CCn1c(=O)c(C(=O)NCc2ccc(F)cc2)c(O)c2ccccc21	-6.7*	-6.7	i	i	i
C=CCNC(=S)Nc1cccc2[nH]ncc12	i	·	·	·	·
